# Rows were chosen to be rich in hits. Some 3.4% of all compounds tested hit in one or more screens of this group.
# TEAD-YAP block – TEAD-YAP interaction inhibition. HEK-TIYL cells, TEAD-Gal4/YAP UAS-luciferase luminescence. inhibition, % at 9.12 µM. hit rate 1.4% among 640,000; in the data active = inhibition above about 32%;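 note: 0% = median of test compound wells and 100% = reference inhibitor wells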
# FBW7 act – activators of human E3 ligase FBW7; Q969H0; AlphaScreen FBW7–phospho-cyclin E peptide binding, activator screen; normalized activity (activation), % at 26.1 µM; hit rate 0.13% among 650,000; in the data active = normalized activity above about 1.9%;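 note: purified mutant Fbw7 with reduced substrate affinity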
# GPR151 ag – activators of human GPR151; PathHunter beta-arrestin GPR151 cells, luminescence; activation, % at 11.2 µM; hit rate 1% among 650,000; in the data active = activation above about 4.9%;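 note: 0% = median of compound wells and 100% = cells with positive control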
# MITF primary – human MITF inhibition, primary screen; O75030; AlphaScreen MITF homodimerization, bead proximity signal; inhibition, % at 2.6 µM; hit rate 0.91% among 650,000; AID 1259374; in the data active = inhibition above about 50%;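 note: 0% = vehicle wells with protein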
# Target sequence (O75030 whole entry, looked up): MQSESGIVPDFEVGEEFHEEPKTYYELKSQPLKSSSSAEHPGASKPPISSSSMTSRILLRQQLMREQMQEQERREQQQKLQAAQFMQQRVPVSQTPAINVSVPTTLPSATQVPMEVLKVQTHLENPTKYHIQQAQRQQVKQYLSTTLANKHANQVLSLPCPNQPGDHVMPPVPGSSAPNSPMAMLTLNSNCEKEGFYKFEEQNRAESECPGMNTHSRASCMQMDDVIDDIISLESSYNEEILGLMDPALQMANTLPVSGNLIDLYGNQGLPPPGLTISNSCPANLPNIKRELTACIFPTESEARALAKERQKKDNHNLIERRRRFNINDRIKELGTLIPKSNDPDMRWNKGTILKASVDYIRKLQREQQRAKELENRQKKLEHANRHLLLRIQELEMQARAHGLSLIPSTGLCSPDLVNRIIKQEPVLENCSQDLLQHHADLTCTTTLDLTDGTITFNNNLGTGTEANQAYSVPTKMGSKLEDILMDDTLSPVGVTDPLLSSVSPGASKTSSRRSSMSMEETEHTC
# MITF inh conf – confirmation of human MITF inhibitors; AlphaScreen MITF homodimerization, biotin/His-MITF beads; inhibition, % at 2.6 µM; AID 1259372; hit rate 16% among 4,700; shares compounds with MITF primary;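 active = inhibition above a cutoff derived from the DMSO control wells, cut at about 28% in these data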;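 note: 0% = MITF dimer wells with DMSO only; inhibitors lower the bead chemiluminescence by keeping MITF from dimerizing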
# AlphaScreen DR – AlphaScreen optical interference, dose response counter-screen; shares compounds with MITF primary; AlphaScreen optical interference counterscreen, cell-free; IC50, µM; AID 1259373; hit rate 6% among 480; call rule not given here
# AlphaScreen intf2 – AlphaScreen optical interference, counter-screen; shares compounds with MITF primary; LysRS AlphaScreen counterscreen, signal interference, triplicate; inhibition, % at 2.6 µM; hit rate 7.6% among 4,700;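 active = inhibition above a cutoff derived from the DMSO control wells, cut at about 30% in these data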
# Starred values were filed as active, the others as inactive; i = inactive; . = no result shown.
SMILES,TEAD-YAP block,FBW7 act,GPR151 ag,MITF primary,MITF inh conf,AlphaScreen intf2,others
COc1ccc(C2(CC(=O)N3CCCC(O)C3)CC(=O)N(CCC(C)C)C2=O)cc1 (stereo unspecified),5.0,-0.1,-0.7,3.1,.,.,
COc1ccccc1OCCSc1nc2ccccc2n1Cc1ccccc1,-71.6,0.2,0.7,-2.6,.,.,
Cc1ccc(OCCN2CC(C)OC(C)C2)c(Cl)c1 (stereo unspecified),-9.9,-0.2,0.9,64.5*,8.8,6.7,
COc1cc(CN2CCN(Cc3ccccc3Br)CC2)cc(OC)c1O,-1.1,1.1,-0.7,68.5*,1.9,18.0,
CCOc1ncccc1C(=O)OCC(=O)Nc1oc(-c2ccco2)c(-c2ccco2)c1C#N,2.4,-0.3,-0.6,71.4*,72.0*,4.7,AlphaScreen DR=>6.38
CC1CCCN(Cc2nc3c(c(=O)n(C)c(=O)n3C)n2Cc2ccc(Cl)cc2)C1 (stereo unspecified),-0.5,0.0,-0.9,-3.5,.,.,
CC(=O)c1ccccc1-c1ccc2c(c1)CC(CNC(=O)c1occc1C)O2 (stereo unspecified),-14.4,0.0,1.3,7.6,.,.,
COC(=O)C(C)Oc1ccc2c(=O)c(-c3ccc(Cl)cc3)c(C(F)(F)F)oc2c1 (stereo unspecified),-7.4,0.0,1.8,3.0,.,.,
C=CCNCCOCCOc1c(C)cccc1C(C)(C)C,-8.5,-0.1,-0.7,67.6*,-6.6,-6.2,
CCCn1cc(NC(=O)c2ccc(Br)o2)cn1,-50.8,0.1,-2.6,-0.5,.,.,
O=C(CCCCC1SCC2NC(=O)NC21)NC1(c2ccc3c(c2)OCO3)CCCC1 (stereo unspecified),-7.2,-1.5,1.1,113.1*,101.7*,18.1,AlphaScreen DR=i
C1=CC2CC1CC2CN1CCN(C2CCCC2)CC1 (stereo unspecified),0.6,-0.1,-0.1,66.5*,-17.7,-3.6,
CC(=O)Nc1ccc(NC(=O)CSc2ccc(-c3ccccn3)nn2)cc1,5.1,-0.1,-3.2,82.8*,83.2*,100.3*,
CCOc1ccc(N2C(=O)N(c3cccc(Cl)c3)C3CS(=O)(=O)CC32)cc1 (stereo unspecified),-1.3,-0.1,-0.1,5.3,.,.,
CCCc1ccc(C(=O)N2CCC3(CC2)NC(=O)c2ccccc2O3)o1,-3.8,-0.1,0.6,8.0,.,.,
Oc1ccc(Cn2ccnc2)c2cccnc12,14.3,-0.4,-0.9,108.6*,112.2*,99.8*,
CCN1CCN(CCCCOc2ccc(C)cc2C)CC1,-4.9,0.0,-0.4,59.0*,2.5,8.0,
COc1cccc(C(=O)N2CCN(Cc3ccccc3Br)CC2)c1,-4.6,0.2,0.8,64.9*,7.0,15.6,
CCOC(=O)C1=C(C)NC(=O)NC1c1ccc([N+](=O)[O-])cc1 (stereo unspecified),1.4,0.6,1.4,1.3,.,.,
COc1ccc(-c2csc3ncnc(NCCCO)c23)cc1,28.2,0.2,0.9,8.5,.,.,
Cc1cc(N)n(-c2ccc(Oc3ccccc3)cc2S(=O)(=O)O)n1,5.7,1.0,-1.1,51.9*,4.6,4.4,
COc1cc(/C=C2/C(=N)N3N=C(C(C)C)SC3=NC2=O)ccc1OC(C)c1ccccc1 (stereo unspecified),2.0,0.0,-1.0,10.5,.,.,
C=CCn1c(SCC(=O)Nc2cccc(C)c2)nnc1-c1ccccc1O,12.6,0.0,0.7,5.5,.,.,
COc1ccc(NC(=O)Cn2nnc(-c3ccccc3N)n2)cc1OC,10.1,0.1,-0.1,58.0*,7.3,13.3,
O=C(c1cccnc1)N1CCN(Cc2csc(-c3ccccc3)n2)CC1,-14.5,0.4,-0.5,19.0,.,.,
SMILES,TEAD-YAP block,FBW7 act,GPR151 ag,MITF primary,MITF inh conf,AlphaScreen intf2,others
O=C(N/N=C/C=C/c1ccco1)c1ccncc1,5.0,-0.5,-0.3,67.5*,75.6*,-2.6,AlphaScreen DR=>6.48
CN(C)C(=O)NCC1CC(CNC(=O)N(C)C)C1(C)C (stereo unspecified),5.8,-0.2,0.1,2.1,.,.,
COc1ccc(OC)c(CN2CCN(C(=O)c3ccccc3)CC2)c1,-11.1,-0.3,-0.6,39.9,.,.,
COc1cccc(C(=O)N2CCN(Cc3ccccc3F)CC2)c1,3.2,0.9,-0.8,57.8*,12.9,9.3,
Cc1ccc(N(CC(=O)NC(C(C)C)C(C)C)S(C)(=O)=O)cc1C,11.6,0.0,1.9,68.4*,7.5,14.3,
CCCCc1nc2ccccc2c(NC(=O)CN2CCN(C(=O)c3ccccc3)CC2)c1CCC,-0.3,0.0,4.1,62.4*,16.4,21.6,
C=CCNC(=O)C1CCCN1C(=O)NC1CCCCC1 (stereo unspecified),9.5,0.2,0.6,66.2*,4.5,10.0,
COc1cc(NC(=O)c2cccc(-n3ncc4cc(Nc5ccccc5Cl)ccc43)c2)cc(OC)c1OC,23.4,0.2,-0.8,-4.3,.,.,
COc1ccc(C(=O)NC(=S)Nc2cc(C)ccc2O)cc1OC,5.4,-0.1,-0.9,-14.2,.,.,
CN1CCCN(Cc2c(Cl)cccc2Cl)CC1,4.2,0.0,1.7,63.2*,1.2,0.6,
O=C(NCCOc1ccccc1)c1ccc(-c2ccc(N3CCOCC3)nc2)s1,-31.6,0.3,-12.4,79.5*,3.3,2.4,
COc1ccccc1N1CCN(CCCCCCN)CC1,6.7,0.2,-0.3,6.0,.,.,
COc1cccc(C(=O)Nc2cccc(-c3nc4ccccc4s3)c2C)c1,-3.2,-0.1,1.6,-1.5,.,.,
Cc1[nH]c(=O)[nH]c1C(=O)CCCCC(=O)OCC(=O)Nc1ccccn1,-2.8,-0.7,0.0,115.6*,118.2*,97.4*,
O=c1cc(-c2ccc(O)cc2)oc2c(C3O[C@H](CO)[C@@H](O)[C@H](O)[C@H]3O)c(O)cc(O)c12 (stereo partly specified),-7.7,-0.1,-0.5,32.3,.,.,
COc1cccc(CN2CCN(Cc3cc(OC)c(OC)c(OC)c3)CC2)c1OC,4.2,0.0,-0.8,61.9*,-11.7,-2.5,
CN1CCN(CC(=O)Nc2ccc(C(F)(F)F)cc2)CC1,-2.8,0.1,-0.2,66.5*,7.8,15.0,
O=C1c2cccnc2C(=O)N1c1ccccc1F,0.5,-0.4,0.8,56.8*,18.6,30.9*,
Cc1ccsc1CN1CCc2nnc(CCNC(=O)COc3ccccc3)n2CC1,-6.3,0.0,-0.1,2.2,.,.,
Cc1cccc(N(CC(N)=O)C2SC(=O)N(C)C2=O)c1 (stereo unspecified),0.6,-0.1,0.5,-11.0,.,.,
Cc1ccc(OCC(O)CN(CCO)CCO)cc1 (stereo unspecified),-2.4,0.0,0.6,-18.9,.,.,
COc1ccc(N(C(=O)COc2ccc(Br)cc2)S(=O)(=O)c2ccc(C)cc2)cc1,-12.8,1.1,0.5,62.5*,-2.5,11.9,
COc1cccc(OC)c1C(=O)N1CCN(Cc2ccncc2)CC1,1.9,-0.3,1.1,74.9*,-11.8,-4.9,
COc1ccccc1NC(=O)C1=C(C)NC(SCC(=O)c2ccc(F)cc2)=C(C#N)C1c1ccco1 (stereo unspecified),-16.2,0.7,-1.2,3.4,.,.,
C=CCn1c(C)csc1=Nc1ccc(C(=O)OCC)cc1,-68.6,-0.3,-1.0,20.2,.,.,
CCOC(=O)CNC(=O)CSc1ncnc2scc(-c3ccc(Cl)cc3)c12,-10.4,0.0,-0.7,-1.3,.,.,

# High-throughput results as filed in PubChem.
